Results filed as inconclusive are left out. Active and inactive are the calls of the source. The calls were made as follows, unless noted: active = hit-call score of the fitted dose curve at least 0.9, where 1 is the maximum; inactive = score below 0.9.

A short description of assay [1]: CCTE_Padilla_ZF_Score.General: CCTE's 144 Hour Post-fertilization zebrafish Assay Score for General Malformation, Padilla Lab (AID 2284411). The method, boiled down: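 Wild-type zebrafish embryos were plated singly at 6-8 hpf in 10% Hanks' and exposed in sealed wells at 26C until rinsed on 5 dpf. At 6 dpf two blinded assessors scored mortality, hatching and malformations by stereomicroscopy; gain-of-signal versus DMSO.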

Assay [2] relates to SRY-box transcription factor 17 (SOX17) Protein Expression, Deisenroth Lab, SOX17 (gene 64321). Put plainly: CCTE_Deisenroth_DEVTOX-GLR_Endo_SOX17: CCTE's DevTox GLR-Endo Assay Evaluation of SRY-box transcription factor 17 (SOX17) Protein Expression, Deisenroth Lab (AID 2284413). The method, boiled down: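 Endpoint: % change in SOX17+ fraction (SOX17+ cells / cell count) vs 0.2% DMSO solvent control. RUES2-GLR reporter cells, 48 h endoderm differentiation, two doses at 24 h intervals, high-content fluorescence imaging, 5 fields/well.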

Assay [3] concerns Brachyury (BRA) Protein Expression, TBXT (gene 6862). Put plainly: CCTE_Deisenroth_DEVTOX-GLR_Endo_BRA: CCTE's DevTox GLR-Endo Assay Evaluation of Brachyury (BRA) Protein Expression, Deisenroth Lab (AID 2284417). A digest of the protocol:
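RUES2-GLR human pluripotent cells, seeded 24 h, then differentiated 48 h in defined media with two chemical exposures 24 h apart (10-point series, 1 nM - 200 uM). Fixed, nuclear-stained, imaged; endpoint is percent BRA+ cells minus 0.2% DMSO control.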

Assay [4] is described as follows: CCTE_Deisenroth_DEVTOX-GLR_Endo_CellCount: Viability Assessment in CCTE's DevTox GLR-Endo Assay, Deisenroth Lab (AID 2284420). A digest of the protocol: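 Percent change in nuclear-stain cell counts versus 0.2% DMSO, from high-content imaging over 5 fields per well. Over a 48 h endoderm differentiation, RUES2-GLR cells received two doses 24 h apart across a 1 nM–200 uM series, with n=4.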

In assay [5] the test system is SRY-box transcription factor 17 (SOX17) Protein Expression, Deisenroth Lab, SOX17 (gene 64321). In words: CCTE_Deisenroth_DEVTOX-GLR_Pluri_SOX17: CCTE's DevTox GLR-Pluri Assay Evaluation of SRY-box transcription factor 17 (SOX17) Protein Expression, Deisenroth Lab (AID 2284427; active = hit-call score of the fitted dose curve at least 0.9, where 1 is the maximum). A digest of the protocol:
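The endpoint is SOX17+ cells as a fraction of cell count, corrected for the 0.2% DMSO control and obtained by high-content fluorescence imaging of fixed cells. Cells were RUES2-GLR under a 48-hour endoderm differentiation, dosed twice at 24-hour intervals over 1 nM–200 uM.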

Assay [6] concerns SRY-box transcription factor 2 (SOX2) Protein Expression, Deisenroth Lab, SOX2 (gene 6657). Put plainly: CCTE_Deisenroth_DEVTOX-GLR_Pluri_SOX2: CCTE's DevTox GLR-Pluri Assay Evaluation of SRY-box transcription factor 2 (SOX2) Protein Expression, Deisenroth Lab (AID 2284428). The method, boiled down: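 Percent SOX2+ cells (SOX2+ count per total cells, fluorescent imaging) in RUES2-GLR human pluripotent line, expressed relative to 0.2% DMSO. Compounds dosed twice at 24 h intervals during 48 h, 1 nM - 200 uM, 10 concentrations.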

The test system of assay [7] is Brachyury (BRA) Protein Expression, Deisenroth Lab, TBXT (gene 6862). In words: CCTE_Deisenroth_DEVTOX-GLR_Pluri_BRA: CCTE's DevTox GLR-Pluri Assay Evaluation of Brachyury (BRA) Protein Expression, Deisenroth Lab (AID 2284429; active = hit-call score of the fitted dose curve at least 0.9, where 1 is the maximum). The method, boiled down:
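Human pluripotent RUES2-GLR cells, seeded 24 h, were differentiated 48 h in defined media with two chemical doses at 24-h intervals (10-point, 1 nM - 200 uM). Readout: percent BRA+ cells by fluorescent reporter imaging, minus 0.2% DMSO control.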

Assay [8] is described as follows: CCTE_Deisenroth_DEVTOX-GLR_Pluri_CellCount: Viability Assessment in CCTE's DevTox GLR-Pluri Assay Evaluation of Total Cell Counts, Deisenroth Lab (AID 2284430). A digest of the protocol:
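RUES2-GLR human pluripotent cells, seeded 24 h, then differentiated 48 h with two chemical exposures 24 h apart; 10-point series 1 nM - 200 uM. Fixed, nuclear-stained, imaged (5 fields/well); nuclei count as % change vs 0.2% DMSO.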

Assay [9] can be described thus: CCTE_Padilla_ZF_Score.Edema: CCTE's 144 Hour Post-fertilization zebrafish Assay Score for Edema Malformation, Padilla Lab (AID 2284406). The method, boiled down: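 Wild-type zebrafish embryos, one per well in Hanks' solution, dosed at 6-8 hpf, sealed and reared at 26C on a 14:10 h cycle; rinsed on 5 dpf. At 6 dpf, blinded assessors scored edema by stereomicroscopy.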

A short description of assay [10]: CCTE_Padilla_ZF_Score.Spine: CCTE's 144 Hour Post-fertilization zebrafish Assay Score for Spine Malformation, Padilla Lab (AID 2284407). The method, boiled down:
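Wild-type zebrafish embryos, one per well in Hanks' solution, dosed at 6–8 hpf in sealed plates at 26C, 14:10 h light:dark; rinsed at 5 dpf. Two blinded assessors scored spinal defects by stereomicroscopy at 6 dpf; fitted versus DMSO.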

Assay [11] is described as follows: CCTE_Padilla_ZF_Score.Swim_bladder: CCTE's 144 Hour Post-fertilization zebrafish Assay Score for Swim Bladder Malformation, Padilla Lab (AID 2284408). A digest of the protocol:
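Wild-type zebrafish embryos, one per well in 10% Hanks', dosed at 6–8 hpf, sealed, reared at 26C and rinsed at 5 dpf. Blinded assessors scored uninflated swim bladder by stereomicroscopy at 6 dpf, relative to DMSO.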

Assay [12] in a line: CCTE_Padilla_ZF_Score.Position: CCTE's 144 Hour Post-fertilization zebrafish Assay Score for Position, Padilla Lab (AID 2284409). The method, boiled down: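 Wild-type zebrafish embryos (with chorions) exposed singly from 6–8 hpf in sealed wells of Hanks' solution at 26C, rinsed at 5 dpf. At 6 dpf, blinded assessors scored abnormal water-column position by brightfield stereomicroscopy, relative to DMSO.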

A short description of assay [13]: CCTE_Padilla_ZF_Score.Living: CCTE's 144 Hour Post-fertilization zebrafish Assay Score for Viability, Padilla Lab (AID 2284410).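 Also: larval death at 6 dpf judged by absent heartbeat or coagulation.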 A digest of the protocol: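 Wild-type zebrafish embryos were exposed singly from 6–8 hpf in sealed wells of Hanks' solution at 26C, then rinsed at 5 dpf. At 6 dpf, blinded assessors scored mortality (no heartbeat or coagulation) by stereomicroscopy, fitted against DMSO.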

The nature of assay [14]: CCTE_Padilla_ZF_Score.Tail: CCTE's 144 Hour Post-fertilization zebrafish Assay Score for Tail Malformation, Padilla Lab (AID 2284414). The method, boiled down: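 Wild-type zebrafish embryos, one per well in 200 uL 10% Hanks', dosed at 6-8 hpf, sealed, and kept at 26 C on a 14:10 h light cycle. Chemical was rinsed out at 5 dpf. Blinded brightfield scoring of tail defects followed at 6 dpf.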

A short description of assay [15]: CCTE_Padilla_ZF_Score.Blood_pooling: CCTE's 144 Hour Post-fertilization zebrafish Assay Score for Blood Pooling, Padilla Lab (AID 2284415). A digest of the protocol: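 Wild-type outbred zebrafish embryos, one per well in 10% Hanks', exposed from 6–8 hpf in sealed plates at 26C on 14:10 h light:dark, rinsed at 5 dpf. Blinded stereomicroscope scoring of blood pooling at 6 dpf; gain-of-signal versus DMSO.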

Assay [16] in a line: CCTE_Padilla_ZF_Score.Any: CCTE's 144 Hour Post-fertilization zebrafish Assay Score for Any Mortality or Malformation, Padilla Lab (AID 2284416). A digest of the protocol: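 Wild-type zebrafish embryos with chorions, one per well in 10% Hanks' from 6–8 hpf, dosed in sealed plates at 26 C, 14:10 h light:dark; rinsed at 5 dpf; blinded scoring at 6 dpf for death or malformation, versus DMSO.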

Another assay relates to TTR (gene 7276). Put plainly: CCTE_GLTED_hTTR_0.125uM: CCTE's human Transthyretin (hTTR) Inhibition Assay, with 0.125uM TTR, Great Lakes Toxicology and Ecology Division (GLTED) Lab (AID 2284431).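 Also: hits lower the fluorescence signal relative to DMSO baseline.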 A digest of the protocol:
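TTR at 0.125uM incubated 2 h with test chemical; displacement of bound ANSA read by fluorescence (ex 380, em 475). Activity is signal loss versus DMSO baseline.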

Turning to `CC(=O)CCC=C(C)CCC=C(C)C`, the compound was called inactive in [1].

With `O=C(O)c1ccccc1O`, the compound was called inactive in assay [2], in assay [3], in assay [4], in [5], in assay [6] and in assay [7]. Besides, in [8], the compound was called inactive.

As for `CCOC(=O)C=Cc1ccccc1`, in assay [1], the outcome was inactive.

For `CCOC(=O)CCCCCCCCC(=O)OCC`, the compound was classed as inactive in assay [1].

Turning to `CCCCCCCCCCCCS`, the compound was classed as inactive in [1].

As for `O=C(O)C(F)(F)OC(F)(F)C(F)(F)OC(F)(F)C(F)(F)C(F)(F)C(F)(F)F`, the outcome in [9], in assay [10], in [11], in assay [12], in [14] and in [15] was inactive. The result in assay [16] was inactive. Further, the AC50 is 81.2 µM (active) in assay [13] and 81.3 µM (active) in assay [1].

On to `CCCCCCOc1ccc(O)cc1`, for which, in the assay with TTR (gene 7276), the half-maximal activity concentration (AC50) is 3.47 µM (active).

As to `O=S(=O)(O)c1cc(S(=O)(=O)O)c2c(N=Nc3ccccc3)c(O)ccc2c1`, the half-maximal activity concentration (AC50) with TTR (gene 7276) was 12 µM (active).

Consider `OCC(F)(OC(F)(F)C(F)(OC(F)(F)C(F)(F)C(F)(F)F)C(F)(F)F)C(F)(F)F` (stereo not given), for which the compound was called inactive in assay [9], in [10], in assay [11], in assay [12], in assay [1] and in [14]. In addition, the compound was called inactive in [15]. For the same compound, the values for the concentration at half-maximal activity (AC50) in [13] and in assay [16] were 35.4 µM (active) and 31.8 µM (active), respectively.

As to `C=C(F)C(=O)OC(C(F)(F)F)C(F)(F)F`, the call in assay [9], in [10], in assay [11], in assay [12], in assay [13] and in assay [1] was inactive. For the same compound, the compound was classed as inactive in assay [14], in assay [15] and in assay [16].

As a reminder, the AC50 is the concentration giving half of the maximal activity seen.

Source of the values: PubChem BioAssay (EPA / NIEHS).
